According to PubChem BioAssay AID493076 (National Center for Advancing Translational Sciences (NCATS), 2011):
The list shows a part of the results. Records with an inconclusive call do not appear. The source made the active and inactive calls. Calls come from the whole dose curve; as a rule, active = well fitted curve in the direction sought with a large enough effect; inconclusive = small, poorly fitted or top-dose-only effect, or effect the other way, or another doubt; inactive = no such curve, though single readings can be large or run the other way. Residues, ends and D or L forms follow the SMILES beside them. *: point of attachment. OPac = O=C(CO*)c1ccccc1; Bz = O=C(c1ccccc1)*

target: Thyrotropin-releasing hormone receptor (Homo sapiens) (UniProt P34981); test: qHTS for Small Molecule Agonists and Allosteric Enhancers of Human TRH Receptor: Confirmation Screen for Enhancers; conditions: TRH receptor cell assay, enhancer confirmation qHTS; series mostly up to 46.1 µM
Sequence (P34981 whole entry, looked up): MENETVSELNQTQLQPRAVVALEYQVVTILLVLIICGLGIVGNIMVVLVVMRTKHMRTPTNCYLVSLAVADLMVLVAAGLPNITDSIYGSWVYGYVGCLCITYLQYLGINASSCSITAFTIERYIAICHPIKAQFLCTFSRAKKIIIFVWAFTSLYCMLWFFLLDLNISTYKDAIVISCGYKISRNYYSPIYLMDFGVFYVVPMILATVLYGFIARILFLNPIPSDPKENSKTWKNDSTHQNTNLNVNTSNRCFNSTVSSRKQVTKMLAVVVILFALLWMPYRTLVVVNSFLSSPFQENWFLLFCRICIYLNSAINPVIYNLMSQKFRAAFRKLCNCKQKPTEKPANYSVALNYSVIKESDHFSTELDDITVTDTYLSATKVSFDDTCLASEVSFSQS
Description: NIH Chemical Genomics Center [NCGC]
NIH Molecular Libraries Probe Centers Network [MLPCN]
Assay Submitter (PI): Marvin Gershengorn
This project aims to identify small drug-like molecules that activate (agonists) the thyrotropin releasing hormone (TRH) receptor (TRHR) or enhance its TRH-stimulated activity (allosteric enhancers). TRHR, a drug-accessible cell surface receptor expressed in specific brain regions, and its ligand TRH have been implicated in several central nervous system disorders, including depression and anxiety. Small molecule TRHR agonists or allosteric enhancers that are metabolically stable and able to cross the blood-brain barrier might serve as probes to elucidate the roles of brain TRH receptors in animal models, and might be valuable as lead compounds for the development of drugs to treat patients with central nervous system disorders.
Upon TRHR-Gq activation in TRHR cells, intracellular calcium is released from stores in the endoplasmic reticulum. […] This primary screen measures compound-induced enhancement of an EC20 stimulation of the receptor by its native ligand.
For the HTS assay freshly prepared cells are plated at a density of 2000/well in 3 ul of complete DMEM medium containing 10% serum in 1536-well plates and cultured over night at 37 C in a humidified incubator with 5% CO2. The next day, 2 ul of a no wash calcium dye (ABD Bioquest) was added to the cells and plates were incubated at room temperature for 1 hour. For the assay, assay plates were loaded into the FDSS kinetic plate reader. A 10 cycle (1 second/cycle) baseline measurement is taken and then the FDSS online 1536 pintool delivers 23 nl of compound library (as well as TRH controls) to the plate. The plate is measured for kinetically at 1 cycle/sec for 180 seconds and is considered to be the agonist portion of the assay (eg, compounds which activate a positive calcium response during this portion are flagged as potential agonists). Following the 180 second read, 1 ul of either an EC20 (positive modulation assay) is delivered by an onboard pipette head. Measurements are taken kinetically for an additional 180 seconds.
TRHR FDSS Screening Protocol
1. Reagent, 3 uL 2000 cells/well 1536 TC treated Black plate in media containing 10% FCS
2. Time, 18 hours, 33.5C 5% CO2 (cells grown at 37C)
3. Reagent, 2 uL ABD fluo-8 Ca dye
4. Time, 30 min-1.5hrs hours, Room temp (6 plates/batch)
5. Detector, EX 480/EM 530C, FDSS 10 cycles baseline (1sec/cycle)
6. Compound, 23 nL of stock solution from library
7. Detector, EX 480/EM 530C, FDSS 230 cycles (1sec/cycle) Agonist mode
8. Compound, 1 ul EC20 of TRH made up in HEPES HBSS, 10 nM final
9. Detector, EX 480/EM 530C, FDSS 100 cycles (1sec/cycle) Potentiator mode

outcome, inactive:
CC(=O)c1cc(NC(=O)c2ccccc2)c(=O)oc1/C=C/N(C)C
CN(C(=O)CSc1nnc(Nc2ccccc2)s1)C1CCS(=O)(=O)C1 (stereo not given)
Cc1c(/C=N\NC(=O)c2cc3ccccc3o2)c2ccccc2n1C
O=C(Nc1ccccc1)c1cccnc1Nc1ccccc1
NS(=O)(=O)c1cccc(NC(=O)CSc2nc3ccccc3n2-c2ccccc2)c1
NC(N)=Nc1nc(-c2ccccc2)c2cc(Cl)ccc2n1
C/C(=N/OC(=O)c1ccc(Br)cc1)c1ccc(C)cc1
Cn1cccc1C1(C(F)(F)F)NCCNC1=O (stereo not given)
c1cnc(N2CCN(c3ccc4ccccc4n3)CC2)nc1
C/C(=C\c1ccco1)CN1CCC(N2CCC(C(=O)N3CCOCC3)CC2)CC1
CC(=O)N1CCN(CC(=O)Nc2ccc(C)c(F)c2)CC1
O=C(CNC(=O)c1ccccc1)NCC(=O)OCC(=O)c1ccccc1 (Bz-Gly-Gly-OPac)
CSc1nnnn1-c1c(C)cc(C)cc1C
O=c1o[nH]c(-c2ccccc2)c1N=Nc1c(F)cccc1Cl
Cc1nn(Cc2ccccc2)c(C)c1C(=O)N1CCN(CC(=O)Nc2ccccc2Cl)CC1
CCOc1cc(CN2CCCC(CO)(Cc3ccc(F)cc3F)C2)ccc1OC (stereo not given)
Cc1cc(C(=O)CCl)c(C)n1CC1COc2ccccc2O1 (stereo not given)
Cc1ccc(Cl)c(OCC(=O)N2CCc3ccccc3C2)c1
CC1(C)Cc2c(cnn2-c2cccc(F)c2)C(NC(=O)c2cc[n+]([O-])cc2)C1 (stereo not given)
COc1cc(C2C3=C(CCCC3=O)OC3=C2C(=O)CCC3)ccc1OCC(=O)Nc1ccccc1
CCOC(=O)C1=C(O)/C(=C/c2cc(C)n(-c3ccccc3)c2C)N=C1C
O=C1C(=O)N(CCCO)C(c2ccccc2)/C1=C(\O)c1ccc(Br)cc1 (stereo not given)
Cc1ccc(-c2cn(S(=O)(=O)c3cccc([N+](=O)[O-])c3)nc2N)cc1
COc1ccc(CCn2ccc(O)c(Cc3ccc(Cl)cc3Cl)c2=O)cc1OC
Cc1cccn2c(=O)c3cc(C(=O)NC4CCCCC4)sc3nc12
CC(=O)n1c(C=Nc2ccccc2)c(O)c2ccccc21
Cc1cc(S(=O)(=O)c2cc3ccc(O)c(C)c3oc2=O)ccc1F
COc1cc(/C=C(\C#N)c2nc3ccccc3[nH]2)ccc1O
CCc1ccccc1NC(=O)/C(=C/c1ccccc1)c1ccccc1
O=c1[nH]c2cccnc2n(CCNc2ncc(C(F)(F)F)cc2Cl)c1=O
CCOc1ncccc1C(=O)OCC(=O)N1c2ccccc2CC1C (stereo not given)
N#Cc1ccc(Oc2cc(C(F)(F)F)nc(-c3ccccn3)n2)cc1
O=C1NC(=O)C2C1C(c1ccc([N+](=O)[O-])cc1)=NN2Cc1ccccc1 (stereo not given)
COC(=O)C1=C(C)NC2=C(C(=O)c3ccccc32)C1c1ccc(-c2ccc(C(=O)O)cc2)o1 (stereo not given)
Cc1cc(C)c2nc3nc(C)cc(C)c3c(N)c2c1
Cc1ccc(S(=O)(=O)N2CCN(CC(=O)N/N=C/c3ccc(Br)s3)CC2)cc1
O=C(CN1C(=O)c2cccc3cccc1c23)Nc1ccccc1
Cc1csc(CN(C)C(=O)CC2C(=O)NCCN2CC(C)(C)C)n1 (stereo not given)
CCc1nnc(NC(=O)[C@@H](NC(=O)c2cccc(C)c2)C(C)C)s1
CC1=C(C)CC(C(=O)NC(C)CCc2ccccc2)C(C(=O)O)C1 (stereo not given)
